Results as given in the supplement of paper PMC10338343.
± gives the standard deviation.

What follows are sequences tested on MILI (PIWIL2) piRISC loaded with L1MC piRNA (26 nt) (assay: pre-steady-state target cleavage rate (min^-1); guide: L1MC piRNA 5'p-UAACUAAAUACUAUGCAAGCUGUAGG; MIWI and MILI are mouse PIWI proteins and EfPiwi is from a freshwater sponge; tags in brackets are library labels; higher = faster piRNA-guided slicing of the target). Conditions: auxiliary factor: 500 nM mouse GTSF1.
In short: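 Active affinity-purified piRISC (1 nM) loaded with one synthetic guide was mixed with a transcribed, DNA-blocked target RNA library (0.1 nM), with or without 500 nM GTSF1 partner protein, in HEPES–potassium acetate buffer at 33 °C for 0–8 or 0–960 min. Uncleaved targets were sequenced, normalised to depth and to weakly complementary targets, and pooled across three trials, with k3 capped at 0.0001 min^-1. The pre-steady-state cleavage rate was determined with a burst-and-steady-state fit.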

Row | Sequence | pre-steady-state target cleavage rate
1 | UCCUGGAUGUCGAUGGAUAGUAUUUAGUAA | 0.00684 ± 0.0036
2 | UCCUCCUACAGCUUGCAUUGUAUUUUCAAA | 0.0415 ± 0.012
3 | UCCUGGAUGUCGUUGCAUAGUAUUUCGUUA | 0.0162 ± 0.0076
4 | UCCUGGAUGUCCUUGCAUUGUAUUUACUUA | 0.0534 ± 0.012
5 | UCCUCCUACAGCUUGCAAUGUAUUUUCAAA | 0.0219 ± 0.0065
6 | UCCUGGAUGUCGAUGCAUAGUAUAUUGUUA | 0.0249 ± 0.008
7 | UCCUGGAACAGCUUGCAUAGUAAAAAGAAA | 0.0185 ± 0.0077
8 | UCCUGCUACAGCAACCAUAGUAUUUAGUAA | 0.35 ± 0.063
9 | UCCUGGAUGAGCUUGCAUAGUAUUAUGUUA | 0.172 ± 0.036
10 | UCCUCCUACAGCUUGCUAAGUAUUUACAAA | 0.0519 ± 0.013
11 | UCCUGGAUGUCGAACGAUCAGUAUUUAGUUA | < 0.0001
12 | UCCUGGAUGUGCUUGCAUAGUUUAUAGUUA | 0.00502 ± 0.0041
13 | UCCUGGAUGUCGAACCAUAGUAUUUAGUUA | 0.00718 ± 0.0019
14 | UCCUGGAUGAGCUUGCAUUGUAUUUACUUA | 0.031 ± 0.012
15 | UCCUGGAUGUGCUUGCAUAGUAUUAUGUUA | 0.0376 ± 0.013
16 | UCCUGCUACUGCUUGCAUAGUAUUUAGUAA | 0.146 ± 0.034
17 | UCCUGGAUGAGCUUGCAUAGUAUUUUGAAA | 0.0223 ± 0.0096
18 | UCCUGGAUGUCGAUGCAUAGUAAUUUGUUA | 0.00959 ± 0.0053
19 | UCCUGGAUGUCGAAGCAUAGUAUUUAGUGUA | 0.035 ± 0.012
20 | UCCUGGUACACCUUGCAUAGUAUUUUGUUA | 0.201 ± 0.054
21 | UCCUGGAUGUCGAUGCAUUGUAUUUAGUUA | 0.0091 ± 0.0037
22 | UCCUCCUACAGCUACCAUAGUAUUUAGAAA | 0.0576 ± 0.019
23 | UCCUGGAUGUCGAUGCUUAGUAUUUAGUAA | 0.0164 ± 0.0045
24 | UCCUGGAUCAGCUUGCAUAGUAUAAUGUUA | 0.116 ± 0.013
